# GAA850 FXN act: increases GAA850 frataxin promoter reporter activity; HEK293 lucGAA850 FXN promoter luciferase reporter, 24 h; percent of 10 µM SAHA response; activation, % at 6 µM; hit rate 0.56% among 360,000;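 active = activation above the average of all compounds screened plus 3 SD, cutoff fixed separately per campaign, cut at about 7.5% in these data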;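 note: 0% = DMSO wells and 100% = 10 µM SAHA wells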
# hgDAF-12 ag: activates the H. glycines DAF-12 receptor ligand-binding domain; HEK293 GAL4-hgDAF12 UAS-luciferase reporter, agonist luminescence; normalized to butyrate control; activation, % at 6.8 µM; hit rate 1.8% among 370,000; AID 687014;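 active = activation above a cutoff set at the mean of all screened compounds plus 3 SD, cut at about 10% in these data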;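 note: 0% = DMSO wells and 100% = sodium butyrate wells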
# hcDAF12 agonist: H. contortus DAF-12 activation, primary screen | HEK293 hcDAF-12 lit1-tk-luc reporter, luminescence; 0% DMSO, 100% Δ7-dafachronic acid | activation, % at 6.8 µM | hit rate 1.4% among 370,000 | AID 652067;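 active = activation above the mean of all tested compounds plus 3 SD, cut at about 5.5% in these data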;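 note: 100% = response to 3 µM Δ7-dafachronic acid high control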
# DAX1 inh-1: NR0B1 (DAX1) inhibition; P51843; HEK293 Gal4-DAX1 luciferase reporter, luminescence; inhibition, % at 6.75 µM; hit rate 0.99% among 340,000;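 active = inhibition above the mean over all tested compounds plus 3 SD, cut at about 4.2% in these data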;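 note: 0% = DAX1-transfected cells with DMSO and 100% = empty-vector control cells with DMSO; inhibition shows as a rise in luminescence from relieved DAX1 repression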
# Target sequence (P51843 207-470 limits assumed): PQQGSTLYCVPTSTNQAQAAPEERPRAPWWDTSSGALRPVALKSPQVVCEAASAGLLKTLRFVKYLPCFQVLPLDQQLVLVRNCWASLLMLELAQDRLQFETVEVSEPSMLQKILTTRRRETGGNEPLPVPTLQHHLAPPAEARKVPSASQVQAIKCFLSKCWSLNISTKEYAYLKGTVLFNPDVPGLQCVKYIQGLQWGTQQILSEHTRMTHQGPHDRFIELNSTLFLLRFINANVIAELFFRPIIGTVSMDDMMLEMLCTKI
# DAX1 inh-2: DAX1 (NR0B1) inhibition, primary screen; HEK293T StAR-luciferase reporter, SF-1/DAX-1 repression relief; inhibition, % at 6.8 µM; hit rate 1.1% among 370,000; AID 652010;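 active = inhibition above the mean over all tested compounds plus 3 SD, cut at about 3.6% in these data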;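 note: 0% = DAX-1 cells with DMSO and 100% = cells lacking DAX-1 with DMSO; higher inhibition means more luminescence from relief of DAX-1 repression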
# ssDAF-12 act: activators of S. stercoralis DAF-12 nuclear receptor | HEK293 ssDAF-12/GRIP1 lit1-tk-luc reporter, luminescence; % of 3 µM dafachronic acid response | activation, % at 6.8 µM | hit rate 1% among 370,000;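 active = activation above the mean over all tested compounds plus 3 SD, cut at about 0.9% in these data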;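 note: 0% = DMSO-only wells and 100% = 3 µM delta7-dafachronic acid wells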
# Starred values were filed as active, the others as inactive; . = no result shown. In the library only some 4.5% were active in any assay of this set; here they are far more common.
SMILES,GAA850 FXN act,hgDAF-12 ag,hcDAF12 agonist,DAX1 inh-1,DAX1 inh-2,ssDAF-12 act
CC(NC(=O)C12CC3CC(CC(C3)C1)C2)C(=O)NN=Cc1ccc([N+](=O)[O-])o1 (stereo unspecified),5,-7,1,-1,-3,1.6*
CCCCCCNc1nc(Cl)nc(NC(C)(C)CO)n1,1,0,-1,5.3*,0,-1
Cc1cc(C(=O)O)ccc1N/C=C1\CCCC(C)C1=O (stereo unspecified),3,11*,3,-1,2,1
COC(=O)c1ccc2nc(NC(=O)C3CC3)sc2c1,4,9,0,1,0,-1
COc1ccc(NC(=O)Nc2nccs2)cc1,3,11*,1,2,0,-1
C/C(=N\NC=O)c1ccncc1,2,1,0,5.0*,-1,-1
COP(=O)(OC)c1nc(-c2cccc3ccccc23)oc1NCc1ccccc1,3,-5,-2,4.6*,0,-2
CCCc1nc([N+](=O)[O-])c(S(=O)(=O)c2ccccc2)n1CC(C)C,-7,10*,1,-1,0,-1
O=C(NCCC1=CCCCC1)c1ccc(CN2CCOCC2)cc1,3,7,5,3,2,0.9*
N#C/C(=C\c1ccccc1[N+](=O)[O-])C(=O)NCc1ccccc1,1,0,-1,4.5*,0,-1
S=C(N/N=C/c1cccs1)NC1CC2CCC1C2 (stereo unspecified),3,11*,-1,.,0,-1
COc1ccc(C(=O)COC(=O)[C@H](C)NS(=O)(=O)c2ccc(NC(C)=O)cc2)cc1OC,-2,2,-1,2,1,-1
Cc1ccc(NC(=O)Cc2ccc(OC(F)F)cc2)c(S(=O)(=O)N2CCOCC2)c1,.,-2,0,.,-2,-2
CC(C)CN1C(=O)[C@]2(CC(=O)N(C)C2c2ccccc2)c2cc(-n3cc(CN(C)C)nn3)ccc21 (stereo partly specified),.,-1,0,.,1,-1
O=C(NNC(=O)c1ccccc1Br)c1ccccc1Cl,2,0,0,5.5*,1,0
Nc1nccnc1C(=O)OCC(=O)c1ccc[nH]1,0,0,-2,-1,-1,-1
Cn1cc([C@]2(O)C(=O)Nc3ccc(Br)cc32)c2ccccc21,.,1,1,.,0,0.9*
O=c1cc(-c2cccc(Cl)c2)oc2cccc(O)c12,3,3,3,0,1,0
CCOc1cc(C(=O)Nc2cc(C(=O)OC)ccc2C)ccc1OCC(=O)N1CCOCC1,-1,1,-2,0,-1,-1
O=C(Cn1ccc([N+](=O)[O-])n1)N1CCc2ccccc21,2,0,-1,-1,0,0
Cc1cc(C)nc(SC2CCCCC2O)n1 (stereo unspecified),0,4,5.8*,1,1,-1
COc1ccc(NC(=O)Nc2ccc3[nH]ccc3c2)cc1,2,8,3,.,3,0
COc1ccc(-c2cc(CS(=O)(=O)c3ccccc3)on2)cc1,3,13*,1,4.5*,3,-1
Cn1cccc1-c1nc2ccc([N+](=O)[O-])cc2[nH]1,7,11*,3,2,1,-1
c1ccc(CN2CCCC3CC2c2ccccc23)cc1 (stereo unspecified),.,-1,2,.,-1,0
SMILES,GAA850 FXN act,hgDAF-12 ag,hcDAF12 agonist,DAX1 inh-1,DAX1 inh-2,ssDAF-12 act
Cc1ccc(C)c(NC(=O)c2cc(-c3cccnc3)nc3ccccc23)c1,-1,-1,0,6.3*,1,-1
Cc1cccnc1NC(=O)c1ccc2c(c1)OCO2,3,2,3,1,1,-1
Nc1c(C(=O)Nc2ccc(Cl)cc2)sc2nc(N3CCOCC3)c3c(c12)CCCC3,4,1,-2,0,0,-1
CCCC(=O)Nc1cccc(-c2nc3ccccc3o2)c1,2,0,-1,0,0,-1
CN(C)S(=O)(=O)c1cc(NC2CC(=O)N(c3ccc(F)cc3)C2=O)ccc1Cl (stereo unspecified),2,-3,-1,10*,0,-1
COc1ccc2nc(NC(=O)c3ccc4ncsc4c3)sc2c1,3,.,.,1,.,.
Fc1ccc(-c2ccc3c(n2)CCCN3Cc2ccccn2)cc1,.,7,2,.,3.8*,-1
COc1ccc(OC)c(NC(=O)c2cc3ccccc3cc2OC)c1,3,1,-1,-2,0,-1
COc1ccc(-n2nc(C)cc2N)cc1,1,4,0,-1,-1,-1
O=C(NCc1c(F)cccc1F)C1C2C=CC3(CN(Cc4ccccc4)C(=O)C13)O2 (stereo unspecified),.,0,2,.,0,-2
CC(C)n1nnnc1C1(C)Cn2nccc2C(=O)N1Cc1cccc(C(F)(F)F)c1 (stereo unspecified),.,5,-2,.,0,-1
Cc1ccc(S(=O)(=O)NCC(=O)OCC(=O)NCc2cccs2)cc1,-3,0,0,4,0,-1
Cc1ccc(C(=O)CC(=O)c2cc(Cl)ccc2O)cc1,2,9,3,2,3,1.1*
COC(=O)c1sccc1NC(=O)c1csc(C)c1,1,1,3,0,-1,1.0*
Oc1ccc(/C=N/N2CCOCC2)c(O)c1O,-1,5,0,6.2*,-1,-2
COc1ccc2c(c1)N=CN1CCc3c([nH]c4ccccc34)C3=NCC[C@@]321,.,0,-2,.,.,-2
COc1ccc(C2CC(c3ccccc3)=NN2C(=O)COC(=O)c2nc3nc(C)cc(C)n3n2)cc1 (stereo unspecified),0,0,-1,0,1,-2
O=C(CC1CCCC1)N1CC[C@H]2[C@H](CCCN2Cc2ccccc2)C1,.,-1,0,.,1,-1
CCCC/C(O)=C1\C(=O)CC(C)(C)CC1=Nc1ccc(N)cc1,1,3,0,6.0*,1,-1
COc1cc(C(=O)N/N=C(\c2ccccc2)c2ccccn2)cc(OC)c1OC,-4,-9,-4,-2,-2,-2
O=C1C=C(c2cccc3c2oc2ccccc23)CCC1,6,3,-1,0,0,-1
O=C(Cc1cn(Cc2ccccc2)c2ccccc12)Nc1ccc(Nc2cccnc2)cc1,.,0,0,.,0,-1
Cc1cc(C)n(CCN(C)C(=O)CCc2nnc(CCC3CCCCC3)o2)n1,4,12*,2,3,2,1.2*

# High-throughput results (PubChem)
